Bioassay records (PubChem BioAssay)
CYP2C9 inh: blocks human cytochrome P450 2C9; P11712; CYP2C9 Supersomes, luciferin-H conversion, luminescence; inhibition, % at 5 µM; hit rate 20% among 96,000; AID 777;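 active = blocking of liver enzyme CYP2C9 beyond about 50% at 5 µM, limit read from the data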
CYP2C19 activ: cytochrome P450 2C19 (human) activation | 96,000 tested, under 10 active | activation factor at 5 µM | P33261 | AID 1025 | recombinant CYP2C19, luciferin-H EGE luminescence; stronger effect = higher value; 0 = fully inhibited enzyme, 1 = untreated enzyme;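 active = activation factor of at least 2 at 5 µM in the primary screen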;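 also: 0 = wells with 2.5 mM tranylcypromine and 1 = vehicle-only wells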
sEH activator: activators of human soluble epoxide hydrolase | P34913 | purified human sEH enzymatic activity, activator screen | activation, % at 2 µM | hit rate 0.04% among 91,000 | AID 717; in the data active = activation above about 37%
Target sequence (P34913 whole entry, looked up): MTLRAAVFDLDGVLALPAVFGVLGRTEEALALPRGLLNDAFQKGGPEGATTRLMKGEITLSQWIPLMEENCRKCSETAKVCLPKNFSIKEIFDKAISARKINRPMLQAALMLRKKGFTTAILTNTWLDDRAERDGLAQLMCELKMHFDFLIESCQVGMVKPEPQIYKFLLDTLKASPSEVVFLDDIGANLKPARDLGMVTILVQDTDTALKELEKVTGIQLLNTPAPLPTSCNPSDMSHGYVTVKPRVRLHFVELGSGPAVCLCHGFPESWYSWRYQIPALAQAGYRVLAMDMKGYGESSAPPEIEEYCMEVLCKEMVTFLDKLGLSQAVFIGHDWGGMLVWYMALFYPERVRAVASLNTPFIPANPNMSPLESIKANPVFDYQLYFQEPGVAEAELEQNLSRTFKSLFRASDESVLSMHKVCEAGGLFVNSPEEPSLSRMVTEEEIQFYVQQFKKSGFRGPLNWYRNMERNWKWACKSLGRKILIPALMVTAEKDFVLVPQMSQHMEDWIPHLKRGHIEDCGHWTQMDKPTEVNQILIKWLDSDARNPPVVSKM
sEH inhibitor: soluble epoxide hydrolase (human) inhibition | P34913 | recombinant human sEH enzymatic activity assay | inhibition, % at 2 µM | hit rate 0.34% among 91,000 | AID 707; in the data active = inhibition above about 80%
CYP2C19 inhib: blocks human cytochrome P450 2C19; P33261; CYP2C19 Supersomes, luciferin-H EGE luminescence, 30 min; inhibition, % at 5 µM; hit rate 21% among 96,000; AID 778;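 active = CYP2C19 inhibition above a set limit at 5 µM in the primary screen, cut at about 50% in these data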;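 also: plate controls were negative control wells for no effect and 2.5 mM tranylcypromine positive control for full effect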
CYP2C9 activ: CYP2C9 (human) activation; recombinant CYP2C9, luciferin-H conversion, luminescence; stronger effect = higher value; factor 1 = untreated enzyme, 0 = blocked; activation factor at 5 µM; hit rate 1.4% among 96,000;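 active = activation factor of 2 or more for CYP2C9 at a 5 µM dose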;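 also: 0 = sulfaphenazole-blocked wells and 1 = vehicle-only wells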
Starred values were filed as active, the others as inactive. Shown are actives, neighbours in structure and some others; about 27% of the full set was active somewhere.

For CCOC(=O)c1cccc2c1-c1ccccc1/C2=N/O the results were CYP2C9 inh 66*, CYP2C19 activ 0.6, sEH activator -9, sEH inhibitor 8, CYP2C19 inhib 42 and CYP2C9 activ 0.3.
`COc1ccc(NC(=O)c2ccc(COc3ccccc3Br)o2)cc1OC` gave CYP2C9 inh 73*, CYP2C19 activ 0.6, sEH activator -18, sEH inhibitor 17, CYP2C19 inhib 36 and CYP2C9 activ 0.3.
Screening Fc1ccc(C2CC(c3ccc(F)cc3)n3ncnc3N2)cc1 (stereo unspecified) returned CYP2C9 inh 69*, CYP2C19 activ 0, sEH activator 7, sEH inhibitor -8, CYP2C19 inhib 97* and CYP2C9 activ 0.3.
For O=C(NCc1ccccc1Cl)c1ccc(Cn2cc(C(F)(F)F)ccc2=O)cc1 the results were CYP2C9 inh 14, CYP2C19 activ 0.9, sEH activator -88, sEH inhibitor 88*, CYP2C19 inhib 13 and CYP2C9 activ 0.9.
For O=C(c1ccco1)N1CCN(C(=O)c2cccs2)CC1 the results were CYP2C9 inh 21, CYP2C19 activ 0.5, sEH activator 8, sEH inhibitor -6, CYP2C19 inhib 52* and CYP2C9 activ 0.8.
`O=C(Nc1cccc(C(F)(F)F)c1)c1cccnc1N1CCN(CCO)CC1` gave CYP2C9 inh -4, CYP2C19 activ 0.9, sEH activator -6, sEH inhibitor 5, CYP2C19 inhib 11 and CYP2C9 activ 1.
O=C(Nc1nc2ccccc2n1CCOc1ccc(Cl)cc1)c1ccco1 was read as CYP2C9 inh 10, CYP2C19 activ 1, sEH activator 11, sEH inhibitor -12, CYP2C19 inhib 2 and CYP2C9 activ 0.9.
`O=C(Cn1nnc(-c2ccncc2)n1)N1CCc2ccccc21` gave CYP2C9 inh 70*, CYP2C19 activ 0.8, sEH activator -9, sEH inhibitor 12, CYP2C19 inhib 24 and CYP2C9 activ 0.3.
CCCc1nnc(SCC(=O)N2C(C)CCCC2C)n1CC1CCCO1 (stereo unspecified) was read as CYP2C9 inh -1, CYP2C19 activ 0.8, sEH activator 15, sEH inhibitor -14, CYP2C19 inhib 18 and CYP2C9 activ 1.
`O=S(=O)(Nc1cccnc1)c1cccc(C(F)(F)F)c1` gave CYP2C9 inh -21, CYP2C19 activ 0.8, sEH activator -3, sEH inhibitor 6, CYP2C19 inhib 24 and CYP2C9 activ 1.2.
O=C(CSc1nc2ccccc2c(=O)n1NC(=O)c1ccccc1)c1ccc(Cl)cc1 was read as CYP2C9 inh 78*, CYP2C19 activ 0.5, sEH activator 4, sEH inhibitor -5, CYP2C19 inhib 46 and CYP2C9 activ 0.2.
CCN(C(=O)CSc1ncccc1C(=O)OC(C)C)c1cccc(C)c1 was read as CYP2C9 inh 44, CYP2C19 activ 0.5, sEH activator 3, sEH inhibitor -4, CYP2C19 inhib 53* and CYP2C9 activ 0.6.
Screening C/C(=N/Nc1nc(-c2ccc(Cl)cc2)cs1)c1cccs1 returned CYP2C9 inh 48, CYP2C19 activ 0.8, sEH activator -11, sEH inhibitor 14, CYP2C19 inhib 22 and CYP2C9 activ 0.5.
Cc1ccc(-c2cc(C(F)(F)F)n3nc(C(=O)NCCCn4ccnc4)cc3n2)cc1C was read as CYP2C9 inh 80*, CYP2C19 activ 0.1, sEH activator 10, sEH inhibitor -7, CYP2C19 inhib 88* and CYP2C9 activ 0.2.
`CC(C)CCn1nnnc1C(c1ccc(F)cc1)N1CCN(C(=O)c2ccco2)CC1` (stereo unspecified) gave CYP2C9 inh 96*, CYP2C19 activ 0.4, sEH activator -16, sEH inhibitor 16, CYP2C19 inhib 63* and CYP2C9 activ 0.
O=C(NCc1nnc(SCC(=O)N2CCCC2)o1)c1c(F)cccc1Cl was read as CYP2C9 inh 13, CYP2C19 activ 1, sEH activator -4, sEH inhibitor 6, CYP2C19 inhib 3 and CYP2C9 activ 0.9.
Screening CCc1ccc(-c2nc(-c3ccncc3)no2)cc1 returned CYP2C9 inh 84*, CYP2C19 activ 0, sEH activator -8, sEH inhibitor 8, CYP2C19 inhib 99* and CYP2C9 activ 0.2.
Screening CCOc1ccc(OCC)c(NC(=O)C2C3C=CC(O3)C2C(=O)NCc2ccco2)c1 (stereo unspecified) returned CYP2C9 inh 37, CYP2C19 activ 0.5, CYP2C19 inhib 51* and CYP2C9 activ 0.6.
Screening CCN(CC)S(=O)(=O)c1ccc2c(c1)nc(SC(C)C(N)=O)n2-c1ccc(OC)cc1 (stereo unspecified) returned CYP2C9 inh 91*, CYP2C19 activ 0.4, sEH activator -4, sEH inhibitor 3, CYP2C19 inhib 62* and CYP2C9 activ 0.1.
`COc1ccc2c(c1)c1nnc(SCC(=O)N3CCCCC3C)nc1n2C` (stereo unspecified) gave CYP2C9 inh 0, CYP2C19 activ 0.9, sEH activator 3, sEH inhibitor -3, CYP2C19 inhib 12 and CYP2C9 activ 1.
`Cc1cccc(NC(=O)c2ccc(S(=O)(=O)N(C)C)cc2)c1` gave CYP2C9 inh -7, CYP2C19 activ 1.2, sEH activator -24, sEH inhibitor 23, CYP2C19 inhib -17 and CYP2C9 activ 1.1.
`NC(=O)C1(N2CCCCC2)CCN(C(=O)c2cccs2)CC1` gave CYP2C9 inh 9, CYP2C19 activ 0.7, sEH activator 3, sEH inhibitor -4, CYP2C19 inhib 29 and CYP2C9 activ 0.9.
`CCCS(=O)(=O)N1CCCC(C(=O)N2CCN(C(=O)OCC)CC2)C1` (stereo unspecified) gave CYP2C9 inh -4, CYP2C19 activ 1.1, sEH activator 6, sEH inhibitor -8, CYP2C19 inhib -12 and CYP2C9 activ 1.
Screening COC(=O)Cn1c(CN2CCC(Cc3ccccc3)CC2)nc2c1c(=O)n(C)c(=O)n2C returned CYP2C9 inh 14, CYP2C19 activ 0.5, sEH activator -2, sEH inhibitor 5, CYP2C19 inhib 46 and CYP2C9 activ 0.9.
Screening COc1ccc(NC(=O)Cn2nnc(-c3ccccc3NC(=O)C3CC3)n2)cc1 returned CYP2C9 inh 44, CYP2C19 activ 0.1, CYP2C19 inhib 94* and CYP2C9 activ 0.6.
CCN(CC)c1ccc(CN(C(=O)c2ccco2)C2CCS(=O)(=O)C2)cc1 (stereo unspecified) was read as CYP2C9 inh 58*, CYP2C19 activ 0.4, sEH activator 4, sEH inhibitor -4, CYP2C19 inhib 57* and CYP2C9 activ 0.4.
`CC(C)C(=O)NCCc1nc2ccccc2n1C` gave CYP2C9 inh 1, CYP2C19 activ 0.8, sEH activator 7, sEH inhibitor -6, CYP2C19 inhib 20 and CYP2C9 activ 1.
For CCc1cc2c(-c3ccccc3)cc(=O)oc2c(CN2CCOCC2)c1O the results were CYP2C9 inh 92*, CYP2C19 activ 0.2, CYP2C19 inhib 78* and CYP2C9 activ 0.1.
